The text below walks through data of PubChem BioAssay (NCI).

Structures are written as SMILES. Compounds without any hit were thinned out: in the full panel of roughly 83,000, 20% have a hit.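 The test compound was applied at a single concentration to cells in 96-well plates for 48 hours, and percent growth was recorded.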 Unmarked numbers belong to inactive results. Active and inactive are the calls of the source. Rule for the calls: active = growth percent below 10; inactive = the rest.

In the first experiment the test system is OVCAR-4 ovarian. The experiment can be described thus: NCI-60 one-dose screen, 48 h (100 = growth as untreated, 0 = no growth, -100 = all killed). The settings on record: 10 µM unless noted.
On to `O=c1ncc(-c2ccc(C(F)(F)F)cc2)c(NC2CCCCCC2)[nH]1`, for which the growth is 53.5%.

On to `NS(=O)(=O)N(c1cc(C(F)(F)F)cc(C(F)(F)F)c1)C1CCN(Cc2ccc(C(F)(F)F)cc2)CC1`, for which the growth is 31.6%.

Take `Nc1ccc2c(c1Br)Cc1ccccc1-2`: the growth was 98.6%.

In the case of `CC1C(C)N(C(=O)CCl)c2ccccc2N1C(=O)CCl` (stereo not given), the growth was -27.2% (active).

As to `Nc1ccccc1-c1ccn[nH]1`, the growth is 94.7%.

Regarding `O=C1OC2(c3ccccc31)c1ccccc1-c1ccccc12`, the growth is 82.9%.

As for `O=C(c1ccc(Cl)cc1)c1ccc(Cl)cc1`, the growth is 92.4%.

For the compound `Nc1ccc2c(c1)C(=O)c1cc(Cl)c(Cl)cc1-2`, the growth is 89.9%.

Regarding `COc1cc(/C(Cl)=C/C=C/C(=O)c2c(C)[n+]([O-])c3ccc(Cl)cc3[n+]2[O-])cc(OC)c1OC`, the growth was 34.1%.

Turning to `CCSc1ncc(Br)c(Sc2nc(N)nc3nc[nH]c23)n1`, the growth is 58.4%.

For the compound `O=C1/C(=C/c2ccccc2O)C(=S)SN1Cc1ccco1`, the growth was 105%.

As for `N#CC1c2ccccc2C=CN1C(=O)N(c1ccccc1)c1ccccc1` (stereo not given), the growth was 77%.

As for `COc1ccc2[nH]c(=O)c(CNc3ccc(Nc4nccc(-c5ccc(Cl)cc5)n4)cc3)cc2c1`, the growth is 99.9%.

Take `Nc1ccc(N=Nc2ccccc2)cc1[N+](=O)[O-]`: the growth was 71.5%.

Take `OCCN1CCN(CCCN2c3ccccc3Sc3ccc(C(F)(F)F)cc32)CC1`: the growth was 62.5%.

For the compound `C1CCC(C(CC2CCCCN2)C2CCCCC2)CC1` (stereo not given), the growth is 28.8%.

For `COc1ccc(C2CC(c3ccc4c(c3)OCO4)=NN2C=O)cc1` (stereo not given), the growth is 92.8%.

In the case of `CC(=O)Nc1c(Cl)cc2c(c1Cl)Cc1cc([N+](=O)[O-])ccc1-2`, the growth was 81.2%.

As to `Cc1ncc(C(=O)Nc2ccc(CN3CCN(C)CC3)c(C(F)(F)F)c2)cc1C#Cc1cncc2ncccc12`, the growth is 51.7%.

On to `Cc1cccc2nnc(-c3ccccc3)n12`, for which the growth was 104%.

Turning to `Cn1ccnc1C(=O)/C=C/c1ccc(C(=O)Nc2nc3ccccc3[nH]2)cc1`, the growth was 36.7%.

For the compound `Cc1cc(-c2ccccc2)cc(C)n1`, the growth was 99.7%.

In the case of `Cc1cn(C(C=O)OC(C=O)CO)c(=O)[nH]c1=O` (stereo not given), the growth was 96.9%.

As to `COc1cc(-c2nc3nc4sc(C)c(C)c4c(=O)n3[nH]2)cc(OC)c1OC`, the growth was 93.5%.

Take `Nc1ccc2c(c1)Cc1cc(Cl)c(Cl)cc1-2`: the growth was 78.6%.

On to `CCN(CC)CCCCCCCNc1c2ccc(Cl)cc2nc2ccc(OC)cc12`, for which the growth is -43% (active).

As for `O=C(Nc1nc(-c2ccc(Cl)cc2)cs1)c1cc(-c2ccc(Br)cc2)nc2ccc(Cl)cc12`, the growth is 47.3%.

For `Cc1ccc(C(NC(=O)c2ccccc2)c2ccc3cccnc3c2O)cc1` (stereo not given), the growth was 19.8%.

As for `O=[N+]([O-])c1ccc(N=Nc2c(Cl)cc(O)cc2Cl)cc1`, the growth was 12.1%.

On to `N#Cc1ncc(-c2ccc(C(F)(F)F)cc2)c(NC2CCCCCC2)n1`, for which the growth was 12.6%.

As to `O=C(O)CNC(=O)C1(N2C(=O)c3ccccc3C2=O)CCCC1`, the growth is 99.4%.

On to `O=[N+]([O-])c1ccc2[nH]cc(-c3c4ccccc4cc4[nH]c5ccc([N+](=O)[O-])cc5c34)c2c1`, for which the growth was 26.7%.

As for `COCCCNS(=O)(=O)c1ncnc2nc[nH]c12`, the growth was 113%.

For `O=C1Nc2ccc(Cl)cc2/C1=C/c1cccs1`, the growth is 35.9%.

With `O=C(COc1ccc(/C=C2\Cc3ccccc3C2=O)cc1)c1ccc(Cl)cc1`, the growth is 112%.

For `N=C1c2nc3n(c2C(=O)c2nc4n(c21)CCCCC4)CCCCC3`, the growth is 93.2%.

On to `O=C1N=C(N2CCOCC2)S/C1=C\c1cn(-c2ccccc2)nc1-c1ccccc1`, for which the growth is 25.1%.

Take `CCOC(=O)c1sc(NC(=O)COc2cccc(/C=C3\Cc4ccc(Cl)cc4C3=O)c2)nc1C`: the growth was 118%.

On to `C(=C1c2ccccc2-c2ccccc21)c1ccccn1`, for which the growth is 70.7%.

For `O=C(Nc1ccccc1S)c1ccccc1`, the growth is 98.4%.

The subject of another experiment is SK-OV-3 ovarian. Described as above. The settings on record: 10 µM unless noted.
In the case of `O=c1ncc(-c2ccc(C(F)(F)F)cc2)c(NC2CCCCCC2)[nH]1`, the growth was 83.9%.

Take `NS(=O)(=O)N(c1cc(C(F)(F)F)cc(C(F)(F)F)c1)C1CCN(Cc2ccc(C(F)(F)F)cc2)CC1`: the growth was 4.55% (active).

`Nc1ccc2c(c1Br)Cc1ccccc1-2`: the growth was 95.4%.

As to `CC1C(C)N(C(=O)CCl)c2ccccc2N1C(=O)CCl` (stereo not given), the growth was -20.4% (active).

As to `Nc1ccccc1-c1ccn[nH]1`, the growth is 92.1%.

As to `O=C1OC2(c3ccccc31)c1ccccc1-c1ccccc12`, the growth is 91.7%.

In the case of `O=C(c1ccc(Cl)cc1)c1ccc(Cl)cc1`, the growth is 114%.

As for `Nc1ccc2c(c1)C(=O)c1cc(Cl)c(Cl)cc1-2`, the growth was 97.9%.

For the compound `COc1cc(/C(Cl)=C/C=C/C(=O)c2c(C)[n+]([O-])c3ccc(Cl)cc3[n+]2[O-])cc(OC)c1OC`, the growth was 69.5%.

For the compound `CCSc1ncc(Br)c(Sc2nc(N)nc3nc[nH]c23)n1`, the growth is 18.5%.

As to `O=C1/C(=C/c2ccccc2O)C(=S)SN1Cc1ccco1`, the growth was 98.8%.

For the compound `N#CC1c2ccccc2C=CN1C(=O)N(c1ccccc1)c1ccccc1` (stereo not given), the growth was 110%.

Take `COc1ccc2[nH]c(=O)c(CNc3ccc(Nc4nccc(-c5ccc(Cl)cc5)n4)cc3)cc2c1`: the growth was 118%.

For the compound `Nc1ccc(N=Nc2ccccc2)cc1[N+](=O)[O-]`, the growth was 97.9%.

As to `OCCN1CCN(CCCN2c3ccccc3Sc3ccc(C(F)(F)F)cc32)CC1`, the growth is 73.8%.

Take `C1CCC(C(CC2CCCCN2)C2CCCCC2)CC1` (stereo not given): the growth was -52.3% (active).

As for `COc1ccc(C2CC(c3ccc4c(c3)OCO4)=NN2C=O)cc1` (stereo not given), the growth is 108%.

In the case of `CC(=O)Nc1c(Cl)cc2c(c1Cl)Cc1cc([N+](=O)[O-])ccc1-2`, the growth was 84.4%.

As to `Cc1ncc(C(=O)Nc2ccc(CN3CCN(C)CC3)c(C(F)(F)F)c2)cc1C#Cc1cncc2ncccc12`, the growth was 68.4%.

For `Cc1cccc2nnc(-c3ccccc3)n12`, the growth was 121%.

`Cn1ccnc1C(=O)/C=C/c1ccc(C(=O)Nc2nc3ccccc3[nH]2)cc1`: the growth is 77.2%.

In the case of `Cc1cc(-c2ccccc2)cc(C)n1`, the growth is 109%.

With `Cc1cn(C(C=O)OC(C=O)CO)c(=O)[nH]c1=O` (stereo not given), the growth is 103%.

With `COc1cc(-c2nc3nc4sc(C)c(C)c4c(=O)n3[nH]2)cc(OC)c1OC`, the growth was 92%.

Turning to `Nc1ccc2c(c1)Cc1cc(Cl)c(Cl)cc1-2`, the growth is 69.1%.

Turning to `CCN(CC)CCCCCCCNc1c2ccc(Cl)cc2nc2ccc(OC)cc12`, the growth was -30.7% (active).

For the compound `O=C(Nc1nc(-c2ccc(Cl)cc2)cs1)c1cc(-c2ccc(Br)cc2)nc2ccc(Cl)cc12`, the growth was 86.6%.

Consider `Cc1ccc(C(NC(=O)c2ccccc2)c2ccc3cccnc3c2O)cc1` (stereo not given), for which the growth was 19.3%.

In the case of `O=[N+]([O-])c1ccc(N=Nc2c(Cl)cc(O)cc2Cl)cc1`, the growth is 13.3%.

As for `N#Cc1ncc(-c2ccc(C(F)(F)F)cc2)c(NC2CCCCCC2)n1`, the growth was 73.6%.

On to `O=C(O)CNC(=O)C1(N2C(=O)c3ccccc3C2=O)CCCC1`, for which the growth was 111%.

With `O=[N+]([O-])c1ccc2[nH]cc(-c3c4ccccc4cc4[nH]c5ccc([N+](=O)[O-])cc5c34)c2c1`, the growth is 64.4%.

`COCCCNS(=O)(=O)c1ncnc2nc[nH]c12`: the growth was 121%.

On to `O=C1Nc2ccc(Cl)cc2/C1=C/c1cccs1`, for which the growth is 93.6%.

For `O=C(COc1ccc(/C=C2\Cc3ccccc3C2=O)cc1)c1ccc(Cl)cc1`, the growth was 112%.

Turning to `N=C1c2nc3n(c2C(=O)c2nc4n(c21)CCCCC4)CCCCC3`, the growth is 107%.

`O=C1N=C(N2CCOCC2)S/C1=C\c1cn(-c2ccccc2)nc1-c1ccccc1`: the growth was 83.3%.

On to `CCOC(=O)c1sc(NC(=O)COc2cccc(/C=C3\Cc4ccc(Cl)cc4C3=O)c2)nc1C`, for which the growth is 114%.

For `C(=C1c2ccccc2-c2ccccc21)c1ccccn1`, the growth was 95.5%.

Regarding `O=C(Nc1ccccc1S)c1ccccc1`, the growth is 115%.
